# According to PubChem BioAssay:
# A number with no mark means an inactive call. For part of these data: Entries with a potency or affinity are not part of this list. Active and inactive are the calls of the source. Unless noted, how the calls were made is not given here.
# Columns and labels:
# [1] = antimalarial activity against Dd2 strain (AID 2302;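 active means growth inhibition above 50% at the single 2 µM test dose, taken to imply half-maximal potency below 2 µM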;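 further: 0% = DMSO untreated growth and 100% = chloroquine plus artemisinin killed control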); settings: P. falciparum Dd2 in RBCs, LDH growth readout, 72 h; at 2 µM; stronger effect = higher value
# [2] = human hepatoma cell viability loss – ATP luminescence, cytotoxicity control for P. falciparum antimalarial project, primary screen (AID 2303;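 active means inhibition above 50%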;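 further: 0% = DMSO wells and 100% = digitonin-killed cells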); settings: HepG2 viability, 24-48 h, at 10 µM, stronger effect = higher value
# [3] = target: L-lactate dehydrogenase (Plasmodium falciparum (isolate CDC / Honduras)) (UniProt Q27743); test: PfLDH activity inhibition – cell lysate, 3D7 strain, counter-screen for P. falciparum growth inhibition project (AID 2304);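 further: 0% = vehicle and 100% = reference inhibitor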; settings: P. falciparum 3D7 crude extract, LDH APAD/NBT absorbance; at 2 µM; stronger effect = higher value
# Chain of L-lactate dehydrogenase (Plasmodium falciparum (isolate CDC / Honduras)) (Q27743 whole entry, looked up): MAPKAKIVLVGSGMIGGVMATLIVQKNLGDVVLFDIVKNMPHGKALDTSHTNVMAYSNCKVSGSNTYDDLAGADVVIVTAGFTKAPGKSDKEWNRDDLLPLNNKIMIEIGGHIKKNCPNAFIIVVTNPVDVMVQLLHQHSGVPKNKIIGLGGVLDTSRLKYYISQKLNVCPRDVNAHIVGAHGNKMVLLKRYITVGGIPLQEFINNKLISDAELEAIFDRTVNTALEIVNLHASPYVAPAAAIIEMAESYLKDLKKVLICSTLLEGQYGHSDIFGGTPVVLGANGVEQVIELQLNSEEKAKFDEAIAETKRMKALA
# [4] = inhibition of 3D7 malaria parasite growth – strain 3D7 (AID 2306);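 further: 0% = DMSO wells and 100% = chloroquine plus artemisinin control wells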; settings: P. falciparum 3D7 erythrocytic growth, LDH absorbance, 72 h; at 2 µM; stronger effect = higher value
# [5] = target: Calcium-dependent protein kinase 1 (Plasmodium falciparum (isolate 3D7)) (UniProt P62344); test: PfCDPK1 kinase inhibitors, biochemical, TCAMS library (AID 1159585; cut-off not given, nearly all actives have IC50 up to about 0.98 µM;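 further: inhibitors leave more ATP so luminescence rises with inhibition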); settings: recombinant PfCDPK1, Kinase-Glo ATP depletion luminescence
# Chain of Calcium-dependent protein kinase 1 (Plasmodium falciparum (isolate 3D7)) (P62344 whole entry, looked up): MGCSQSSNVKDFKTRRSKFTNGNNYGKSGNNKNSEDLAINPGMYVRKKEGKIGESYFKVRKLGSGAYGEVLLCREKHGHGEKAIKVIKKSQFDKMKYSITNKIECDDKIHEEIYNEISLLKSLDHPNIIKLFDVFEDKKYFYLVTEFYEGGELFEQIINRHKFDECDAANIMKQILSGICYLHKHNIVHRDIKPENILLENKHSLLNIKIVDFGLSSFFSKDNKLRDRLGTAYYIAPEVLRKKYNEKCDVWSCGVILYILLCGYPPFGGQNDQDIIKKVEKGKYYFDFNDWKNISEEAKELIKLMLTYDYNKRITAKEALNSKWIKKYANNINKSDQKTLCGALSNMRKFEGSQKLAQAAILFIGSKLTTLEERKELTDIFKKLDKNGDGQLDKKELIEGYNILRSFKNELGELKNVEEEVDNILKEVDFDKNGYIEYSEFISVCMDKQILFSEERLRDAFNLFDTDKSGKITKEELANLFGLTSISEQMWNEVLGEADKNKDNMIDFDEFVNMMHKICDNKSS
# [6] = target: Plasmodium falciparum protein kinase 6 (PK6, PF3D7_1337100) (UniProt Q8IDW1); test: PfPK6 kinase inhibitors, biochemical, TCAMS library (AID 1159586); settings: recombinant PfPK6, Kinase-Glo ATP depletion luminescence
# Chain of Plasmodium falciparum protein kinase 6 (PK6, PF3D7_1337100) (Q8IDW1 1-305): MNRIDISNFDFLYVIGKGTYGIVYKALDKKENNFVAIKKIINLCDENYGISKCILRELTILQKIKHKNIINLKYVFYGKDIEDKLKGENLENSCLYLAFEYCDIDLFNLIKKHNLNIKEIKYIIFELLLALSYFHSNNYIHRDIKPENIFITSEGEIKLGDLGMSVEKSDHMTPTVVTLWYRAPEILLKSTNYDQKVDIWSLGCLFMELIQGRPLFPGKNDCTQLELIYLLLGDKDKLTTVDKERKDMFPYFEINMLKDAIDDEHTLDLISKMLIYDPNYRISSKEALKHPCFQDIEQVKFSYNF
# [7] = target: Protein kinase 7 (PK7), Plasmodium falciparum 3D7 (PF3D7_0213400) (UniProt Q7YTF7); test: inhibition of Plasmodium PK7 catalytic activity – biochemical, TCAMS antimalarial set, Kinase-Glo luminescence (AID 1159587); settings: recombinant PfPK7, Kinase-Glo ATP depletion luminescence
# Chain of Protein kinase 7 (PK7), Plasmodium falciparum 3D7 (PF3D7_0213400) (Q7YTF7 1-343): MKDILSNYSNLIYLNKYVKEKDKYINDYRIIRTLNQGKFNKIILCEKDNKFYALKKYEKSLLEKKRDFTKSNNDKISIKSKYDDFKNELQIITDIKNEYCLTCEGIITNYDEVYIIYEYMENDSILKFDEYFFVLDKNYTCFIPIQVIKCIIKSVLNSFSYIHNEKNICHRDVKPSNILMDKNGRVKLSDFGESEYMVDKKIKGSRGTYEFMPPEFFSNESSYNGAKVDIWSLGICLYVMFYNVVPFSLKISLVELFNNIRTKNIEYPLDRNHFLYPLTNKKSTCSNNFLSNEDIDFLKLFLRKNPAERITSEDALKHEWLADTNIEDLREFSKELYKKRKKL
# [8] = target: Calcium-dependent protein kinase 4 (Plasmodium falciparum (isolate 3D7)) (UniProt Q8IBS5); test: PfCDPK4 kinase inhibitors, biochemical, TCAMS library (AID 1159588; cut-off not given, nearly all actives have IC50 up to about 0.91 µM); settings: recombinant PfCDPK4, Kinase-Glo ATP depletion luminescence
# Chain of Calcium-dependent protein kinase 4 (Plasmodium falciparum (isolate 3D7)) (Q8IBS5 whole entry, looked up): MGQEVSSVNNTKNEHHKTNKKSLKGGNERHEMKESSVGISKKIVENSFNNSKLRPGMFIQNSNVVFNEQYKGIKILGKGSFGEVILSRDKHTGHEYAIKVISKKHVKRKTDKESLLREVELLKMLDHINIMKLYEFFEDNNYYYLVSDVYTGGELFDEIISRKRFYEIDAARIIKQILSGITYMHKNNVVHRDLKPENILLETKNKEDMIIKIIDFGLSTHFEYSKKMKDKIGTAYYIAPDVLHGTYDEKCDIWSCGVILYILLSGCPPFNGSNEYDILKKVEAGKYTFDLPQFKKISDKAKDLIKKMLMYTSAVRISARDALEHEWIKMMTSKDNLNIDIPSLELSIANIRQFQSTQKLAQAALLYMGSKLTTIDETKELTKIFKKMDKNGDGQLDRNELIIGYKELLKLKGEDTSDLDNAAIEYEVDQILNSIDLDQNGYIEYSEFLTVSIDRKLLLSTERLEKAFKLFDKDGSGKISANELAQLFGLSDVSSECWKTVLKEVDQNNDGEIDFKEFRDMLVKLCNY
SMILES,growth inhibition [1],inhibition [2],inhibition [3] [%],growth inhibition [4],outcome [5],outcome [6],outcome [7],outcome [8]
Clc1ccccc1/C=C/c1cncnc1Nc1ccc2nc(Cc3ccccc3)[nH]c2c1,26%,4%,-1,96% (active),inactive,inactive,inactive,inactive
N#Cc1ccc(NC(=NC2CCCc3ccccc32)Nc2ccc(-c3ccccc3)cc2)c(O)c1 (stereo not drawn),98% (active),0%,3,99% (active),inactive,inactive,inactive,inactive
CCOc1ccc(-c2noc(-c3c[nH]c4ccccc4c3=O)n2)cc1,93% (active),-7%,-3,99% (active),inactive,inactive,inactive,inactive
NC1CCCN(Cc2cccc(-c3ccc(-c4nc5ccccc5[nH]4)cc3)c2)C1 (stereo not drawn),73% (active),25%,-6,101% (active),inactive,inactive,inactive,inactive
CCCCOc1c(CCNCCCCNCCc2cc(F)c3ccccc3c2OCCCC)cc(F)c2ccccc12,78% (active),97% (active),-3,96% (active),inactive,inactive,inactive,inactive
COc1ccc(N2CCN(CCc3ccc(NC(=O)c4ccc([N+](=O)[O-])cc4)cc3)CC2)c(OC)c1,0%,45%,1,83% (active),inactive,inactive,inactive,inactive
CCc1ccc(-c2nc3cc(NC(=O)c4ccc([N+](=O)[O-])o4)ccc3o2)cc1,80% (active),4%,3,97% (active),inactive,inactive,inactive,inactive
O=C(/C=C/c1ccc(Cl)c(Cl)c1)NCCCCCCN1CCCN(C(=O)Nc2ccc(C(F)(F)F)cc2)CC1,25%,47%,-8,100% (active),inactive,inactive,inactive,inactive
COc1cc(CCN(C)Cc2ccc(OC)c(OC)c2)ccc1NC(=O)c1cccc2c(=O)c3cccc(F)c3[nH]c12,26%,14%,0,102% (active),inactive,inactive,inactive,inactive
O=C(NC1CCCCC1)N(Cc1ccc(-c2cccc(CNCc3ccc4c(c3)OCO4)c2)cc1)C1CCN(Cc2ccccc2)CC1,72% (active),23%,4,101% (active),inactive,inactive,inactive,inactive
COC(=O)C1(NC(=O)c2ccc(-n3nc(C)c(-c4ccccc4)c3N)cc2)CCCC1,81% (active),9%,-5,96% (active),inactive,inactive,inactive,inactive
COc1ccc(-c2ccc(NC(=O)c3ccccc3)cc2)cc1CN1CCCN(C)CC1,17%,24%,3,92% (active),inactive,inactive,inactive,inactive
Cc1c(-c2cccc(CNCCc3ccc(Cl)cc3)c2)cnc(N)c1C,30%,9%,-5,87% (active),inactive,inactive,inactive,inactive
O=C(c1ccc(Br)o1)N1N=C(c2cccs2)CC1c1ccc(Br)cc1 (stereo not drawn),45%,5%,-4,96% (active),inactive,inactive,inactive,inactive
N#Cc1cncc(-c2nc3c(N4CCC(Cc5ccccc5)CC4)cccc3n2C2CCNC2)c1 (stereo not drawn),7%,5%,-1,88% (active),inactive,inactive,inactive,inactive
COc1ccc(O)c(C(=O)c2cc(C(=O)NC3CCCCC3)c(=O)n(C3CCCCC3)c2)c1,62% (active),8%,3,99% (active),inactive,inactive,inactive,inactive
COc1ccc(CNC(=O)NC2CCN(c3ccnc(Nc4ccc(F)cc4)n3)C2)cc1 (stereo not drawn),78% (active),4%,-2,91% (active),inactive,inactive,inactive,inactive
CCN(CCO)Cc1ccc(-c2ccc(NS(=O)(=O)c3cccc4cccnc34)cc2)cc1,16%,25%,2,92% (active),inactive,inactive,inactive,inactive
CCCN=CNc1cc(-c2csc(N=C(N)N)n2)cc([N+](=O)[O-])c1,1%,12%,-3,91% (active),inactive,inactive,inactive,inactive
COc1ccc2nccc([C@@H](O)CN3CCC(NCc4ccc5c(n4)NCCC5)CC3)c2c1,39%,21%,-3,101% (active),inactive,inactive,inactive,inactive
COc1ccc2nccc(N3CCN(CCNCc4ccc5c(n4)NC(=O)CS5)CC3)c2n1,67% (active),10%,1,100% (active),inactive,inactive,inactive,inactive
